# Assay results as given in the supplement of paper PMC10849652.
# The full data set covers some 7,900 targets. This sample favours those with a hit. About 0.6% of all pairs of compound and target were hits. Unmarked numbers belong to inactive results.
# Assays:
# Experiment in all cases: log2 fold change, soluble protein after heating vs DMSO (PISA); higher = thermal stabilisation; K562 cells, 10 uM, 30 min; active = over 0.2 and 3.5 SD of the protein, either way, in both replicates (recomputed)
# AAGAB = AAGAB (UniProt Q6PD74)
# Chain of AAGAB (Q6PD74 whole entry, looked up): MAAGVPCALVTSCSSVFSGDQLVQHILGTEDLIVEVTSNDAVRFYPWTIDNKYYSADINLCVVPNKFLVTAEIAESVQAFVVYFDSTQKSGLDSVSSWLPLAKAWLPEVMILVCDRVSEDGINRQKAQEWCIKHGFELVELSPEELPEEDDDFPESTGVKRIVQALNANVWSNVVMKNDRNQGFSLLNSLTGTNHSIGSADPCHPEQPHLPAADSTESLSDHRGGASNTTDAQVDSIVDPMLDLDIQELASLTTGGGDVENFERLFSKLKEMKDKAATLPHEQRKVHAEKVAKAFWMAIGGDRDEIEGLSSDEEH
# Summary of the method: (§1)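 K562 cells at 2×10^6 cells/mL were given 10 μM compound for 30 min. Aliquots then went through 3 min of heating across 48°C-58°C, were pooled, and were extracted in PBS with 0.5% NP-40 at 4°C, and the supernatant after 21,000xg for 90 min was quantified by TMTpro 16plex LC-MS/MS with channel sums equalised. Thermal stability relative to control samples, from duplicates, is given as log2 fold change.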
# AAK1 [1] = target: AAK1 (UniProt A0A096LP25)
# Summary of the method: as §1
# AAK1 [2] = target: AAK1 (UniProt Q2M2I8)
# Chain of AAK1 (UniProt Q2M2I8) (Q2M2I8 whole entry, looked up): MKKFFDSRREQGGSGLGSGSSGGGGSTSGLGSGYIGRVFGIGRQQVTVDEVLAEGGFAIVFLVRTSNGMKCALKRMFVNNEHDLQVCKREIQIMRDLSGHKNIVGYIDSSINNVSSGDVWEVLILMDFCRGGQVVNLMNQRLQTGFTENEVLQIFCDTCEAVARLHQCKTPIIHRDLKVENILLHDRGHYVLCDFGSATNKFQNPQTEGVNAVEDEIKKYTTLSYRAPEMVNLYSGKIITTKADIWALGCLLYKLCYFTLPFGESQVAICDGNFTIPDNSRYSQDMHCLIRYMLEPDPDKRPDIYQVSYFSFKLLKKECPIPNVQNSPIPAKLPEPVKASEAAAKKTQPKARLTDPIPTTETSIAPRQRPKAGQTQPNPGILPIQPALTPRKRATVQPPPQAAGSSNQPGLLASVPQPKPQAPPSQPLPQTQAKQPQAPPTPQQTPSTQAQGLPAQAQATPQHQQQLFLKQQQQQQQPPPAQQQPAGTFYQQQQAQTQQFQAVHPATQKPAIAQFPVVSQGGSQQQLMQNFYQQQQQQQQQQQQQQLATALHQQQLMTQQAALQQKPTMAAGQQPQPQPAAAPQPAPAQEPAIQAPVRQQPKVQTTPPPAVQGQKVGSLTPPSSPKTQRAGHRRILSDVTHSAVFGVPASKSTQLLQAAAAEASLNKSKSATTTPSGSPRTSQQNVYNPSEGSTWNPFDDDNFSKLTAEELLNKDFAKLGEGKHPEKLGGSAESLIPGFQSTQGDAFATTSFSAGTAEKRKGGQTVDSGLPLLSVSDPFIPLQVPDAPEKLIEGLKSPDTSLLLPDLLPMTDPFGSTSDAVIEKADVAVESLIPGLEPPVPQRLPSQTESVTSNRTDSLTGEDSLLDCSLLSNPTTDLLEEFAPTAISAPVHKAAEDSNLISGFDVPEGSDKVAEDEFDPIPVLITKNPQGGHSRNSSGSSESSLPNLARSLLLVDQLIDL
# Summary of the method: as §1
Compound,log2 fold change (AAGAB),log2 fold change (AAK1 [1]),log2 fold change (AAK1 [2])
Cc1cn(-c2cc(NC(=O)c3ccc(C)c(Nc4nccc(-c5cccnc5)n4)c3)cc(C(F)(F)F)c2)cn1 [nilotinib],-0.077,-0.084,0.027
CNC(=O)c1ccc(Nc2ncc(C(F)(F)F)c(NCc3nccnc3N(C)S(C)(=O)=O)n2)cc1 [defactinib],-0.187,0.037,-0.106
NCC(=O)Nc1ccc(-n2nc(C(F)(F)F)cc2-c2ccc3c(ccc4ccccc43)c2)cc1,-0.011,-0.085,0.045
C[C@@H]1COCCN1c1cc(C2(S(C)(=O)=O)CC2)nc(-c2cccc3[nH]ccc23)n1,-0.035,0.012,0.028
Cc1cccc(CC(=O)N2CCc3c2ccc(-c2cn(C)c4ncnc(N)c24)c3F)n1,0.016,-0.017,-0.048
CCN(CC)Cc1ccc2cc(COC(=O)Nc3ccc(C(=O)NO)cc3)ccc2c1 [givinostat],-0.004,0.056,0.042
Cn1cncc1[C@@](N)(c1ccc(Cl)cc1)c1ccc2c(c1)c(-c1cccc(Cl)c1)cc(=O)n2C [tipifarnib],-0.031,,-0.057
CS(=O)(=O)CCNCc1ccc(-c2ccc3ncnc(Nc4ccc(OCc5cccc(F)c5)c(Cl)c4)c3c2)o1 [lapatinib],-0.038,,0.038
NC(=O)Nc1cc(-c2cccc(F)c2)sc1C(=O)N[C@H]1CCCNC1,-0.071,0.318,0.28
COC(=O)N[C@@H](C)CNc1nccc(-c2cn(C(C)C)nc2-c2cc(Cl)cc(NS(C)(=O)=O)c2F)n1 [encorafenib],0.045,0.033,-0.047
CS(=O)(=O)c1ccc(-c2cnc(N)c(C(=O)Nc3ccccc3)n2)cc1,0.097,0.138,0.043
O=C1NC(=O)/C(=C\c2ccc3nccnc3c2)S1,0.027,0.107,0.033
